Source: PubChem
An excerpt weighted towards active compounds, which were near 14% of everything screened.
Pf growth 48h = P. falciparum growth inhibition at 48 hours (one generation); P. falciparum luciferase growth in erythrocytes, 48 h; Potency, µM (titrated, usually from 28.7 µM), without a hit: top-dose activity change, negative = inhibition, hits mostly inhibitors; hit rate 5.9% among 310,000; also: potency is read from the fitted curve at half-maximal effect
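Luciferase-expressing parasites in RBCs, 2% Hct / 0.1% parasitemia final; RPMI 1640 + 0.5% Albumax; 37 C, 5% CO2, one generation; luminescence read-out, lower signal = inhibition.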
Lassa entry inh = blocks Lassa virus binding to or entry into cells; Potency, µM (series often up to 37.9 µM), inactives show at the top dose activity change, negative = inhibition, hits mostly inhibitors; hit rate 1.2% among 300,000; Lassa virus pseudotype entry inhibition, cell reporter; calls by dose curve; tested in HEK293 cells; also: potency is read from the fitted curve at half-maximal effect; nearly all actives have a fitted effect of over 50% in size
Pf growth 96h = P. falciparum growth inhibition at 96 hours | P. falciparum luciferase reporter growth, 96 h | Potency, µM (series often up to 28.7 µM), inactives show top-dose activity change, negative = inhibition, usual class: inhibitors | hit rate 6.9% among 320,000 | AID 504834; also: potency is read from the fitted curve at half-maximal effect
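Readout is luminescence from an integrated firefly luciferase in P. falciparum. Red cells, 2% hematocrit and 0.05% parasitemia final, were cultured with compound through two parasite generations (96 hours) at 37 C, 5% CO2.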
HCMV antiviral = human cytomegalovirus inhibition | HFF cells, HCMV-luciferase reporter, 72 h; hits give low values | activity change, negative = inhibition, % at 57.5 µM | hit rate 4.5% among 410,000; in the data active = activity change below about -60%; inconclusive = no clear call, values can overlap the other calls; inactive = above about -39%
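Compounds were evaluated in HFFs infected with an HCMV luciferase reporter virus (MOI 1 PFU/cell). Luciferase in lysates collected 72 h post infection served as the replication measure.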
HCV inhibitor = HCV inhibition. hit rate 3.4% among 340,000. Huh7.5.1 HCVcc-Cre infection, luciferase reporter, 44 h. Potency, µM (titrated, usually from 41.8 µM), without a hit: at the highest dose activity change, negative = inhibition, usual class: inhibitors; also: potency is read from the fitted curve at half-maximal effect
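Infectious HCVcc-Cre (~0.5 moi) was added to cells just after compound, with cells seeded 4 h earlier at 1,000 per well. Luciferase activity after 44 h culture reported infection; substrate was incubated 15 min at room temperature before reading.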
MARV entry inh = inhibitors of Marburg virus binding or cell entry | Marburg virus pseudotyped entry inhibition, cell reporter | Potency, µM (highest dose often 37.8 µM), without a hit: top-dose activity change, negative = inhibition, most hits filed as inhibitors | hit rate 1.8% among 300,000 | AID 540276; calls by dose curve; tested in HEK293 cells; also: potency is read from the fitted curve at half-maximal effect
* marks the source's active call; other numbers are inactive results; [ ] = dose if it differs, or a comment. Unless noted, calls follow the shape of the dose curve; as a rule, active = well fitted inhibition curve with a large enough effect; inconclusive = small, poorly fitted or top-dose-only effect, or another doubt; inactive = no such curve, though single readings can be large or run the other way. % is scaled to controls: 0 for no effect and ±100 for the full control effect.

What do the screens show for `CCOC(=O)/C=C1\NC(C)(C)CC2=C1CC(O)=C(OC)C2`?
MARV entry inh: 8%

What do the screens show for `CC1(c2ccccc2)CC(C)(C)N2C(=O)C(=O)c3cccc1c32` (centres undefined)?
Pf growth 48h: 12µM*; Lassa entry inh: 0%; Pf growth 96h: 26%; HCMV antiviral: -2; HCV inhibitor: -3%; MARV entry inh: inconclusive

What do the screens show for `CN(C(=O)COC(=O)c1c2c(nc3ccccc13)/C(=C/c1cccc([N+](=O)[O-])c1)CCC2)C1CCS(=O)(=O)C1` (centres undefined)?
Pf growth 48h: inconclusive; Lassa entry inh: inconclusive; Pf growth 96h: inconclusive; HCMV antiviral: inconclusive; HCV inhibitor: 1.8µM*; MARV entry inh: inconclusive

How did Cc1cc(NC(=O)c2ccc3nc(-c4ccccc4)c(-c4ccccc4)nc3c2)no1 do in these assays?
Pf growth 48h: 5.2µM*; Lassa entry inh: -40%[14.3 µM]; Pf growth 96h: 4.7µM*; HCMV antiviral: 10; HCV inhibitor: -1%; MARV entry inh: inconclusive

What do the screens show for `CCOC(=O)N1CCN(Cc2nc3cc(NC(=O)CC)ccc3n2C(C)C)CC1`?
Lassa entry inh: -24%[46.1 µM]; HCMV antiviral: -9; MARV entry inh: -30%[46.1 µM]

Results for COc1ccc(NC(=O)c2c3c(nc4ccccc24)CCN(Cc2ccccc2)C3)c(OC)c1 ?
Pf growth 48h: 7.4µM*; Lassa entry inh: inconclusive; Pf growth 96h: 9.3µM*; HCMV antiviral: inconclusive; HCV inhibitor: inconclusive; MARV entry inh: inconclusive

What do the screens show for `C=CCNC(=O)c1c[nH]c2ccc(S(=O)(=O)N(C)c3ccc(OCC)cc3)cc2c1=O`?
Pf growth 48h: inconclusive; Pf growth 96h: -2%; HCMV antiviral: -67*; HCV inhibitor: inconclusive

Results for COc1ccc(S(=O)(=O)c2c(O)c3ccc(C(=O)Nc4ccccc4)cc3[nH]c2=O)cc1 ?
Pf growth 48h: 25%; Lassa entry inh: inconclusive; Pf growth 96h: inconclusive; HCMV antiviral: -33; HCV inhibitor: 6%

How did O=C(COC(=O)CCc1nc2ccccc2c(=O)[nH]1)Nc1ccc2c(c1)OCO2 do in these assays?
Pf growth 48h: 22%; Pf growth 96h: 31%; HCMV antiviral: -26; HCV inhibitor: 13%

How did CS(=O)(=O)c1ccc(Cl)c(NC(=O)COC(=O)Cc2c[nH]c3ccccc23)c1 do in these assays?
Pf growth 48h: 6%; Lassa entry inh: 1%; Pf growth 96h: 9%; HCMV antiviral: -11; HCV inhibitor: -4%; MARV entry inh: -4%[46.1 µM]

How did COc1ccc(NC(=O)c2cc3n(n2)C(C(F)(F)F)CC(c2ccc4c(c2)OCO4)N3)cc1OC (centres undefined) do in these assays?
Pf growth 48h: 3%; Lassa entry inh: -15%[14.3 µM]; Pf growth 96h: 3.3µM*; MARV entry inh: inconclusive

How did CCOC(=O)c1c(NC(=O)C(F)(OC)C(F)(F)F)sc(C(=O)N2CCCCC2)c1C (centres undefined) do in these assays?
Pf growth 48h: 12µM*; Lassa entry inh: -6%; Pf growth 96h: 44%; HCMV antiviral: 3; HCV inhibitor: inconclusive; MARV entry inh: 10%

What do the screens show for `Cn1c2c(c(=O)n(C)c1=O)C(C(F)(F)F)(C(F)(F)F)N=C(c1ccc(Cl)cc1)N2`?
Pf growth 48h: inconclusive; Lassa entry inh: 2.8µM*; Pf growth 96h: 1.5µM*; HCV inhibitor: 1.6µM*; MARV entry inh: 1µM*

Results for CCC(C)c1ccccc1N1CC(C(=O)NCCC2=CCCCC2)CC1=O (centres undefined) ?
Pf growth 48h: inconclusive; Lassa entry inh: inconclusive; Pf growth 96h: 15µM*; HCMV antiviral: -29; HCV inhibitor: -21%; MARV entry inh: -27%

What do the screens show for `Cc1ccccc1NC(=O)CN(C)S(=O)(=O)c1ccc2c(c1)n(C)c(=O)c(=O)n2C`?
Pf growth 48h: inconclusive; Pf growth 96h: 10µM*; HCMV antiviral: -5; HCV inhibitor: 18%

How did Cc1nn(C(C)C(=O)NC2CCCCC2)c(=O)c2nn(-c3ccccc3)c(C)c12 (centres undefined) do in these assays?
Pf growth 48h: -3%; Pf growth 96h: 12µM*; HCMV antiviral: inconclusive; HCV inhibitor: -11%

How did COc1cnc(-c2ccccc2)nc1Oc1ccc(C(C)(C)C)cc1 do in these assays?
Pf growth 48h: inconclusive; Lassa entry inh: -7%; Pf growth 96h: inconclusive; HCMV antiviral: -29; HCV inhibitor: 0%; MARV entry inh: inconclusive

What do the screens show for `CCCCN(CC)CCNC(=O)c1ccc2c(Cl)c3c(nc2c1)CCC3`?
Pf growth 48h: inconclusive; Lassa entry inh: inconclusive; Pf growth 96h: inconclusive; HCMV antiviral: -35; HCV inhibitor: inconclusive; MARV entry inh: inconclusive

Results for COc1cccc(NC(=S)NC(Cc2ccccc2)c2ccccc2)c1 (centres undefined) ?
HCMV antiviral: -11

What do the screens show for `CN(CC(=O)N1CCCCCC1)S(=O)(=O)c1cccc2cccnc12`?
Pf growth 96h: -28%; HCMV antiviral: -1; HCV inhibitor: -2%

How did Cc1cc(C(=O)COC(=O)[C@H](C)NC(=O)c2ccco2)c(C)n1Cc1ccco1 do in these assays?
Pf growth 48h: 478%; Lassa entry inh: 4%; Pf growth 96h: 12%; HCMV antiviral: 5; HCV inhibitor: 11%; MARV entry inh: -6%[46.1 µM]

How did Cc1ccccc1-n1nnnc1Sc1nnnn1-c1ccccc1 do in these assays?
Pf growth 48h: 8.3µM*; Lassa entry inh: inconclusive; HCMV antiviral: inconclusive; HCV inhibitor: inconclusive; MARV entry inh: inconclusive

Results for CC(=O)Nc1sc2c(c1C(c1cccc(Cl)c1)N1CCN(CCO)CC1)CCCC2 (centres undefined) ?
Pf growth 48h: inconclusive; Pf growth 96h: -25%; HCMV antiviral: inconclusive; HCV inhibitor: 0%

Results for CC(C)COc1ccc(C(=O)Nc2ncn[nH]2)cc1 ?
Pf growth 48h: 21%; Lassa entry inh: 0%; Pf growth 96h: 69%; HCMV antiviral: 5; HCV inhibitor: 0%; MARV entry inh: -6%

What do the screens show for `CCn1c(=N)n(CC(O)COc2ccc(C)cc2)c2ccccc21` (centres undefined)?
Pf growth 48h: 3.7µM*; Lassa entry inh: 9%; Pf growth 96h: 13µM*; HCMV antiviral: -16; HCV inhibitor: inconclusive; MARV entry inh: inconclusive

Results for CC1Cc2cc(/C(O)=C3/C(=O)C(=O)N(CCN4CCOCC4)C3c3ccc([N+](=O)[O-])cc3)ccc2O1 (centres undefined) ?
Pf growth 48h: 24%; Lassa entry inh: 17%[46.1 µM]; Pf growth 96h: 9.3µM*; HCMV antiviral: inconclusive; HCV inhibitor: -1%; MARV entry inh: 27%[46.1 µM]

How did COc1ccc(Cl)cc1NC(=O)C1CCN(c2ncnc3c2nc2n3CCCCC2)CC1 do in these assays?
Lassa entry inh: 8%[46.1 µM]; HCMV antiviral: 5

Results for CC(=O)OCC(=O)C1(O)CCC2C3CCC4=CC(=O)C=CC4(C)C3C(O)CC21C (centres undefined) ?
Pf growth 48h: 0%; Lassa entry inh: 15%; Pf growth 96h: -3%; HCMV antiviral: 66; HCV inhibitor: 17%; MARV entry inh: 10%[46.1 µM]

Results for COc1ccc([C@@H]2CC=C(C(=O)O)CN2S(=O)(=O)c2ccc(C)cc2)cc1OC ?
Pf growth 48h: -5%; Pf growth 96h: 55%; HCMV antiviral: -64*; HCV inhibitor: 18%

Results for CC(=O)c1ccc(OCCCC(=O)Nc2cccc(S(=O)(=O)N3CCCCC3)c2)cc1 ?
Pf growth 48h: 13µM*; Lassa entry inh: -27%; Pf growth 96h: inconclusive; HCMV antiviral: 0; HCV inhibitor: inconclusive; MARV entry inh: -24%
